This is an account of results in PubChem BioAssay.

Each structure is given as a SMILES string. The source made the active and inactive calls.

A short description of assay [1]: small molecules captured by biotinylated probe aFSTL3 – biochemical, small-molecule microarray, fluorescence 635/667, stem cell growth factor project, primary screen (AID 1064).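 Also: measures binding of the biotinylated anti-FSTL3 antibody to printed compounds.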 Particulars: higher = more signal.
Assay [2] is described as follows: binders from COS7 lysate, DM2A8 probe, primary screen, torsin A project, cell lysate, small-molecule microarray, fluorescence 635/667 (AID 1065). Particulars: higher = more signal, COS7 lysate expressing mutant human TOR1A.
Assay [3] in a line: small molecules captured by biotinylated probe aFGF2 – biochemical, small-molecule microarray, fluorescence 635/667, stem cell growth factor project, primary screen (AID 1067).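 Also: measures binding of biotinylated aFGF2 protein to printed compounds on slides; z-score merges feature fluorescence and signal-to-noise across triplicate slides.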 Particulars: higher = more signal.
Assay [4] is described as follows: small molecules captured by biotinylated probe aFGF10 – biochemical, small-molecule microarray, fluorescence 635/667, stem cell growth factor project, primary screen (AID 1071).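 Also: score merges 667 nm spot intensity and signal to noise from triplicate slides.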 Particulars: higher = more signal.
Assay [5] addresses Neurogenic locus notch homolog protein 2 (Homo sapiens) (UniProt Q04721). As to the kind of experiment: small molecules binding Notch2 protein – biochemical, small-molecule microarray, 635 nm fluorescence, stem cell growth factors, primary screen (AID 1073). Particulars: higher = more signal.
The target in assay [6] is Pro-neuregulin-1, membrane-bound isoform (Homo sapiens) (UniProt Q02297). As to the kind of experiment: small molecules binding neuregulin-1 protein – biochemical, small-molecule microarray, fluorescence 635/667, psychiatric disease protein project, primary screen (AID 1075).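 Also: score combines 667 nm spot fluorescence with signal to noise.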 Particulars: NRG1 binding, 635 nm fluorescence, higher = more signal.
For assay [7], the system named is Neuregulin-1 EGF-like domain. As to the kind of experiment: small molecules binding NRG1 EGF domain – biochemical, small-molecule microarray, 635 nm fluorescence, primary screen (AID 1081).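 Also: binding of the protein to compounds printed on small-molecule microarray slides.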 Particulars: higher = more signal.
The nature of assay [8]: FRG1 expression reporter modulators in myotubes – cell-based, C2C12 myotubes, firefly/Renilla luciferase, luminescence, FRG1 inhibition for FSHD, primary screen (AID 1084). Particulars: FRG1 promoter luciferase, higher = more signal, called active from +8 up or from −8 down.
A short description of assay [9]: small molecules captured by biotinylated probe aFST – biochemical, small-molecule microarray, fluorescence 635/667, stem cell growth factor project, primary screen (AID 1086).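 Also: score merges 667 nm fluorescence with signal-to-noise of each printed compound spot.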 Particulars: higher = more signal.
Assay [10] can be described thus: binders of probe aHhip on microarray, primary screen, stem cell growth factor project, biochemical, small-molecule microarray, fluorescence 635/667 (AID 1087).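 Also: score merges spot fluorescence at 667nm with spot signal to noise ratio.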 Particulars: higher = more signal.
The test system of assay [11] is PRMT1 (protein arginine N-methyltransferase 1). As to the kind of experiment: small molecules binding arginine methyltransferase PRMT1 – biochemical, small-molecule microarray, 635 nm fluorescence, primary screen (AID 1088).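 Also: binding of Prmt1 protein to compounds spotted on small-molecule microarray slides.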 Particulars: higher = more signal.
Assay [12] can be described thus: growth effects on S. cerevisiae YJM789 – YJM789 clinical isolate, OD600, 24 h, basal, primary screen (AID 1089).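 Also: growth of clinical yeast isolate S. cerevisiae YJM 789 seeded 1000 cells per well; test concentration not given here.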 Particulars: higher = more signal, called active from +8 up or from −8 down.
Assay [13] can be described thus: S. pombe growth modifiers, basal conditions – strain 972, OD600, 24 h, no modulator, primary screen (AID 1090).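 Also: basal condition with compound alone and no growth modifier present; test concentration not given here.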 Particulars: S. pombe 972 growth, higher = more signal, called active from +8 up or from −8 down.
Assay [14] can be described thus: budding yeast growth modifiers under rapamycin – strain BY4716, OD600, 96 h, primary screen (AID 1091). Also: test concentration not given here. Particulars: S. cerevisiae BY4716 + rapamycin, higher = more signal, called active from +8 up or from −8 down.
Assay [15] has as its target Torsin-1A-interacting protein 2 (Homo sapiens) (UniProt Q8NFQ8). Kind of assay: small molecules binding lysate-expressed LULL1 – cell lysate, human LULL1 lysate, 635/667 nm fluorescence, primary screen (AID 1092).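 Also: score merges per-feature 667 nm fluorescence with signal-to-noise.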 Particulars: small-molecule microarray, hLULL1 lysate binding, 635 nm fluorescence; higher = more signal.
Assay [16] can be described thus: optical density change of DRC41 E. coli – strain DRC41, OD650, 24 h, E. coli filamentation project, primary screen (AID 1093).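 Also: MC1000 strain lacking acrAB efflux and sulA so SOS filamentation is blocked; test concentration not given here.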 Particulars: E. coli DRC41 growth, higher = more signal, called active from +8 up or from −8 down.
The nature of assay [17]: probe aLefty2 binding to arrayed compounds – biochemical, biotinylated probe, 635/667 nm fluorescence, primary screen (AID 1094).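 Also: score merges spot fluorescence near 667 nm with spot signal-to-noise ratio.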 Particulars: small-molecule microarray, higher = more signal.
The subject of assay [18] is Noggin (protein binding on small-molecule microarray). Kind of assay: small molecules binding Noggin protein – biochemical, 635/667 nm fluorescence, primary screen (AID 1095).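 Also: score merges 667 nm feature fluorescence with signal to noise over triplicate slides.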 Particulars: 635 nm fluorescence, higher = more signal.
In assay [19] the target is Neurogenic locus notch homolog protein 3 (Homo sapiens) (UniProt Q9UM47). As to the kind of experiment: small molecules binding NOTCH3 protein – biochemical, 635/667 nm fluorescence, primary screen (AID 1096). Particulars: small-molecule microarray, 635 nm fluorescence, higher = more signal.
The nature of assay [20]: probe aEGFR binding to arrayed compounds – biochemical, biotinylated probe, 635/667 nm fluorescence, primary screen (AID 1097).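 Also: probe is a biotinylated anti-EGFR antibody binding compounds printed on slides; score combines fluorescence near 667 nm and signal to noise of each spot.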 Particulars: small-molecule microarray, higher = more signal.

Sequence of Pro-neuregulin-1, membrane-bound isoform (Homo sapiens) (Q02297 whole entry, looked up, the tested form may be a part, canonical isoform): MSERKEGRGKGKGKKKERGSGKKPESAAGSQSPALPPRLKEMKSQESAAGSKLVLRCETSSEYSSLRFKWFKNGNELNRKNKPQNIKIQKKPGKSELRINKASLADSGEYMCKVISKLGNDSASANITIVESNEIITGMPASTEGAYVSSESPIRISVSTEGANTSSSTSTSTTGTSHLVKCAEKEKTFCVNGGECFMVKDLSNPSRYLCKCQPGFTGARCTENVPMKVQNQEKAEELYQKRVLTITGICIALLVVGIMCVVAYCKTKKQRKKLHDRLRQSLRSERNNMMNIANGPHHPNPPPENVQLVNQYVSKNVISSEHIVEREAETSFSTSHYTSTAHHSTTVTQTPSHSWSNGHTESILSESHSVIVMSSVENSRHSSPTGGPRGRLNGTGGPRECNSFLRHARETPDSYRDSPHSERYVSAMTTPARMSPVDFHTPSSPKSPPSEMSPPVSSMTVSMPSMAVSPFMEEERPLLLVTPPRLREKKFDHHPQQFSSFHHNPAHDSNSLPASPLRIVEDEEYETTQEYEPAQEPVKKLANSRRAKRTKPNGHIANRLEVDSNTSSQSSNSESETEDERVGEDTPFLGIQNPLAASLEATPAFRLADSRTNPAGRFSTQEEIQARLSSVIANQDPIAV
Sequence of Neurogenic locus notch homolog protein 2 (Homo sapiens) (Q04721 whole entry, looked up, canonical isoform): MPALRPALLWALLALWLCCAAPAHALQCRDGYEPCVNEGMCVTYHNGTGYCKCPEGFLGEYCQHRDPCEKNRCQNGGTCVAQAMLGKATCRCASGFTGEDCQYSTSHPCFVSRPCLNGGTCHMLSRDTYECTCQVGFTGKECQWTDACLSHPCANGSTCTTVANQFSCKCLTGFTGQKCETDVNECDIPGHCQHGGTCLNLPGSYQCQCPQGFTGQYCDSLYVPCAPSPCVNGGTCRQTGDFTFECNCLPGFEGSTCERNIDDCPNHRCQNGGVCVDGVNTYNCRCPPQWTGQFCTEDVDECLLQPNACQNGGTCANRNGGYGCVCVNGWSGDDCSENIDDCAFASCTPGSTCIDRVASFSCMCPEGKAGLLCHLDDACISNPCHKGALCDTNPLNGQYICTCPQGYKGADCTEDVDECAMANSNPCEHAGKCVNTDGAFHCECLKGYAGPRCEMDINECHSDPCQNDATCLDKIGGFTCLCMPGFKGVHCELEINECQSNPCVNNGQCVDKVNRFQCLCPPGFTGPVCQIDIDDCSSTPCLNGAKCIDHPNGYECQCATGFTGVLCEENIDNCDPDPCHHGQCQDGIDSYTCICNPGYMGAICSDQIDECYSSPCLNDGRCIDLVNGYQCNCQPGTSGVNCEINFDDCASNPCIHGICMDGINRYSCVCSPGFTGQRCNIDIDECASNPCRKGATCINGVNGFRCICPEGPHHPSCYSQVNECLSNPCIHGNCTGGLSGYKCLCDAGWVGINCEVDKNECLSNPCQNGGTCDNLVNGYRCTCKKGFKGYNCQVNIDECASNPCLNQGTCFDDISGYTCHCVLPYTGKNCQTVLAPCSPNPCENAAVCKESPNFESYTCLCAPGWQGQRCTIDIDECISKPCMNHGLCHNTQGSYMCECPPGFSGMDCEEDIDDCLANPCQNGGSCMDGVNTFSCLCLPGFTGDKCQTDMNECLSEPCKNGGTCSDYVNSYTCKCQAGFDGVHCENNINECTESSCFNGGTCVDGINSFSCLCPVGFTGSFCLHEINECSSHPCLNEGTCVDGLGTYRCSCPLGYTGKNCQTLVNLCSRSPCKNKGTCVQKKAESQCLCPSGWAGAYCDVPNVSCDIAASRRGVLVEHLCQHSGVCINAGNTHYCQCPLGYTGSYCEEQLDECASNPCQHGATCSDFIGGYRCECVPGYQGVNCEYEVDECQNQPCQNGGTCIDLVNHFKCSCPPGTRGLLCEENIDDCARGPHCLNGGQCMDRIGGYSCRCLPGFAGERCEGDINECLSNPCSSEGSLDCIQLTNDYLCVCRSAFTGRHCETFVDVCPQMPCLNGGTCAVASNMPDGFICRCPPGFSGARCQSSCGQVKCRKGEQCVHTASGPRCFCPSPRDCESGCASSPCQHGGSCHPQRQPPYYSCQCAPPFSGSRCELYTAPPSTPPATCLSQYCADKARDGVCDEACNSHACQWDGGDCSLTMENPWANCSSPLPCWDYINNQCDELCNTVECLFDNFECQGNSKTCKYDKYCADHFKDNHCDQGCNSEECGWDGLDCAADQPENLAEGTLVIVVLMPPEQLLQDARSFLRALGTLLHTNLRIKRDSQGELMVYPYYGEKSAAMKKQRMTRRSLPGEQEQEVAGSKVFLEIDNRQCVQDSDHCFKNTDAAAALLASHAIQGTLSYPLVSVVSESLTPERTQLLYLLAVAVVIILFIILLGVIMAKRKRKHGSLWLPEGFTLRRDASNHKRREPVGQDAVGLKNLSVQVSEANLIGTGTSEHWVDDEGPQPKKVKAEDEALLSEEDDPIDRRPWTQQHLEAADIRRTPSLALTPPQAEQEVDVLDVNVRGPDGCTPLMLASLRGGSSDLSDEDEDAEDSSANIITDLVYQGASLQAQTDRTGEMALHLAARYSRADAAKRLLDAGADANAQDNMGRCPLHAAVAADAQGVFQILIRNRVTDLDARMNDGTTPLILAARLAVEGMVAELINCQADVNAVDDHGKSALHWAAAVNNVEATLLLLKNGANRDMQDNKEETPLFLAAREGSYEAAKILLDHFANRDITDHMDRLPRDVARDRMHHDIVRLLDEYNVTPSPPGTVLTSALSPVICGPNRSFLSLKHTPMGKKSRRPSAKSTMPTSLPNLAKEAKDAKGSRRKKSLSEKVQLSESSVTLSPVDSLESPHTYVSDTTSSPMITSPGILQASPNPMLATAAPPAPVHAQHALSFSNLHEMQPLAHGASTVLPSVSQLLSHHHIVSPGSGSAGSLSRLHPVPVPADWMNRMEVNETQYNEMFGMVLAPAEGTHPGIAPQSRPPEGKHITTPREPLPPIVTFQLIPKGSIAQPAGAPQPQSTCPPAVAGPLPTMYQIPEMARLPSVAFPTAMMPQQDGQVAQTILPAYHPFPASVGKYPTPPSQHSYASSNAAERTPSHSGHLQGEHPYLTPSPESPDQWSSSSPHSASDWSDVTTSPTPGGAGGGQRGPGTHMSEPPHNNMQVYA
Sequence of Torsin-1A-interacting protein 2 (Homo sapiens) (Q8NFQ8 whole entry, looked up): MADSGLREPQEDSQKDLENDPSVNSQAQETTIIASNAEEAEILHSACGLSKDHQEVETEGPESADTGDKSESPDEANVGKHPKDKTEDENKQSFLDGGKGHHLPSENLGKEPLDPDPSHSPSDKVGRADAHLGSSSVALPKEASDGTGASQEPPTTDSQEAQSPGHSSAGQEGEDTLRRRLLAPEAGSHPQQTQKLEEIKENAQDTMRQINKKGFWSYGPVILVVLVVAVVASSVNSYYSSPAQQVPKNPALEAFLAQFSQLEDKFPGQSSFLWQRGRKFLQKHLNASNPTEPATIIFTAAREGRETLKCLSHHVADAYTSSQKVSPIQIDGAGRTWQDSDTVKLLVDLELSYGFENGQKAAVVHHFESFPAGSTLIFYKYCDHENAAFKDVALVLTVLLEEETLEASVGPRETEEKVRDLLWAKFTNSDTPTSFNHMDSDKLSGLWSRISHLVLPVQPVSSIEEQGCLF

`COc1ccc(NN2C(C(O)c3ccc(F)cc3)C=CC3C(=O)N(C4CCCCC4)C(=O)C32)cc1` (stereo not given): the composite z-score in assay [1] was 0.443; in assay [2] it was 0.0876; in [3], 0.133; in assay [4] it was 0.686; in assay [5] it was 1.59; in [6] it was 1.52. The composite z-score in assay [7] is 1.22; in assay [9], 0.688; in assay [10], -0.0618; in assay [11], 1.56; in assay [15], 3.24; in assay [17], 0.12. Besides, the composite z-score in assay [18] was determined as 0.169; in [19], 1.07; in [20], 0.0903. For the same compound, the z-score in assay [8] is 1.78 (inactive); in [12] it was 0.0646 (inactive); in assay [13], 1.09 (inactive); in [14] it was 0.91 (inactive); in assay [16] it was -0.637 (inactive).

Consider `C=CCOC(=O)[C@H]1[C@@H]2C(=O)O[C@@H](c3ccccc3)[C@@H](c3ccccc3)N2[C@@H](c2ccc(OCCOC(=O)[C@H]3C[C@H]4C(=O)NCC(=O)N4[C@H]3c3ccc(O)cc3)cc2)[C@]12C(=O)Nc1ccccc12`, for which the composite z-score in [1] is 0.924; in assay [2], 0.933; in [3] it was -0.0355; in [4] it was 0.738; in assay [5], 1.2; in assay [6], 1.57. In addition, the composite z-score in assay [7] came out at 1.33; in [9] it was 0.389; in assay [10], 0.49; in assay [11], 1.48; in [15], 2.58; in assay [17] it was 0.0337. Moreover, the results for the composite z-score in [18], in assay [19] and in [20] were 1.22, 1.09 and 0.0656, respectively. The z-score in assay [8] is 0.575 (inactive); in [12] it was 1.71 (inactive); in assay [13], 1.61 (inactive); in assay [14], 4.1 (inactive); in assay [16] it was -0.0665 (inactive).

With `O=C1O[C@H](c2ccccc2)[C@H](c2ccccc2)N2[C@H]1[C@@H](C(=O)O)[C@]1(C(=O)Nc3ccc(C#CC4(O)CCCCCC4)cc31)[C@H]2c1ccccc1OCCO`, the composite z-score is -0.304 in assay [1]; 1.43 in [2]; 0.0322 in [3]; 0.85 in assay [4]; 1.11 in assay [5]; 0.278 in assay [6]. Further, the composite z-score in assay [7] worked out at 1.19; in assay [9], 0.39; in [10], 0.781; in assay [11], 1.56; in assay [15], 2.27; in assay [17], 0.366. For the same compound, the composite z-score in assay [18] amounted to 0.621; in [19], 1.11; in assay [20], 0.494. Besides, the z-score was -0.283 (inactive) in assay [8]; 2.68 (inactive) in assay [12]; -0.155 (inactive) in assay [13]; 0.247 (inactive) in [14]; 1.47 (inactive) in assay [16].

In the case of `C=C(COC)C(=O)CC[C@H](OC(C)=O)c1ccccc1OCCO`, the composite z-score is -0.0661 in assay [1]; 0.697 in assay [2]; -0.167 in assay [3]; 0.484 in assay [4]; -0.987 in assay [5]; -0.493 in assay [6]. Besides, the composite z-score in assay [7] is 0.355; in [9] it was -0.215; in assay [10] it was -0.0994; in assay [11], 1.39; in assay [15], -0.323; in assay [17] it was -0.166. The composite z-score was 0.985 in assay [18], 0.367 in assay [19] and -0.262 in assay [20]. Further, the z-score was -0.0831 (inactive) in assay [8]; 0.556 (inactive) in assay [12]; -2.58 (inactive) in assay [13]; -0.401 (inactive) in assay [14]; 1.32 (inactive) in [16].

Turning to `C=CCC(OC(C)=O)[C@@H]1[C@@H](N(Cc2cccc3ccccc23)C(=O)c2ccc(C)cc2)c2cc(OCCCO)ccc2N1C(=O)Cc1ccc2ccccc2c1` (stereo not given in full), the composite z-score was 0.151 in [1]; -0.124 in [2]; 0.0348 in assay [3]; 0.021 in assay [4]; -0.0785 in assay [5]; -0.158 in assay [6]. In addition, the composite z-score in [7] was -0.665; in assay [9], 0.0338; in [10], 0.127; in [11], -0.52; in assay [15], 0.318; in assay [17], -0.113. Further, the composite z-score in assay [18] was -0.206; in [19] it was 0.141; in assay [20], -0.184. For the same compound, the z-score in assay [8] was -2.29 (inactive); in assay [12], -1.8 (inactive); in assay [13], -0.825 (inactive); in assay [14], -0.614 (inactive); in [16], 1.17 (inactive).
